# Experimental data published in the supplement of paper PMC6555819.
# Tests used:
# Assay in all cases: PBM binding z-score (relative to random genomic background probes); higher = stronger binding; sequences stand for … in GC…GCGATTGACAGCGTAGAATGAAGG
# [1] = system: PPARg:RXRa DBDmut IVT, anti-RXR (DBD mutation: RXRa K156A/R161A, NR concentration 270 nM, RXRa partner concentration 90 nM)
# Summary of the method: (§1)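 Probes were double-stranded and carried 34-nt variable regions with direct-repeat seeds, single-nucleotide variants, half-site ablations and random human genomic background sequences, printed on custom Agilent 4×180K protein-binding microarrays. Arrays were incubated 1 h with ligand-free nuclear receptor dimers in PBS pH 7.4, 2% milk, 0.02% Triton X-100, 1 mM DTT, 0.2 mg/mL BSA and 0.4 mg/ml salmon testes DNA. Antibodies against each partner (one per run) detected binding, and scanned fluorescence was regression-normalized. Binding z-scores use the random background probes as reference.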
# [2] = system: PPARg:RXRa IVT, anti-PPARg (NR concentration 270 nM, RXRa partner concentration 90 nM)
# Summary of the method: as §1
# [3] = system: PPARg DBDmut:RXRa IVT, anti-PPARg (DBD mutation: PPARg1 K132A/R137A, NR concentration 270 nM, RXRa partner concentration 90 nM)
# Summary of the method: as §1
# [4] = system: PPARg DBDmut IVT, anti-PPARg (DBD mutation: PPARg1 K132A/R137A, NR concentration 270 nM)
# Summary of the method: as §1
# [5] = system: PPARg homodimer (NR concentration 180 nM)
# Summary of the method: as §1
# [6] = system: PXR:RXRa (NR concentration 270 nM, RXRa partner concentration 90 nM)
# Summary of the method: as §1
# [7] = system: PXR homodimer (NR concentration 270 nM)
# Summary of the method: as §1
# [8] = system: RARa:RXR (NR concentration 270 nM, RXRa partner concentration 90 nM)
# Summary of the method: as §1
# [9] = system: RARa homodimer (NR concentration 270 nM)
# Summary of the method: as §1
# [10] = system: RARb:RXRa (NR concentration 270 nM, RXRa partner concentration 90 nM)
# Summary of the method: as §1
# [11] = system: RARb homodimer (NR concentration 270 nM)
# Summary of the method: as §1
# [12] = system: RARg:RXRa (NR concentration 270 nM, RXRa partner concentration 90 nM)
# Summary of the method: as §1
# [13] = system: RARg homodimer (NR concentration 270 nM)
# Summary of the method: as §1
# [14] = system: RXRa DBDmut IVT, anti-RXR (DBD mutation: RXRa K156A/R161A, NR concentration 90 nM)
# Summary of the method: as §1
# [15] = system: RXRa homodimer (NR concentration 180 nM)
# Summary of the method: as §1
# [16] = system: THRa:RXRa (NR concentration 90 nM, RXRa partner concentration 90 nM)
# Summary of the method: as §1
# [17] = system: THRa homodimer (NR concentration 90 nM)
# Summary of the method: as §1
# [18] = system: VDR:RXRa (NR concentration 270 nM, RXRa partner concentration 90 nM)
# Summary of the method: as §1
# [19] = system: VDR homodimer (NR concentration 270 nM)
# Summary of the method: as §1
Sequence,PBM binding z-score [1],PBM binding z-score [2],PBM binding z-score [3],PBM binding z-score [4],PBM binding z-score [5],PBM binding z-score [6],PBM binding z-score [7],PBM binding z-score [8],PBM binding z-score [9],PBM binding z-score [10],PBM binding z-score [11],PBM binding z-score [12],PBM binding z-score [13],PBM binding z-score [14],PBM binding z-score [15],PBM binding z-score [16],PBM binding z-score [17],PBM binding z-score [18],PBM binding z-score [19]
CCTTACGGGTCACTGATAGGTTATAGCATTTGGA,3.46,3.73,1.18,0.0564,2.47,3.6,0.321,4.43,1.27,4.02,3.34,5.65,4.89,1.85,5.48,2.74,0.24,3.6,1.17
TCTAGTTGGACACGGAGGTCACACACGACGGGTA,1.98,2.33,0.713,0.0839,2.38,4.16,1.05,4.39,1.25,3.45,4.2,3.95,3.96,0.997,4.47,3.6,2.32,3.76,2.67
TGAATGAGGTTATAAGATCAGGAAACGTTGCAAA,0.583,1.52,0.845,1.12,0.661,0.789,0.0316,1.46,0.238,1.15,0.0307,1.61,0.861,0.926,2.21,1.77,-0.0709,1.01,0.225
AGTCAAAGTTCATCTAGGTAACGTGAGATATGCT,1.17,3.86,1.73,0.803,2.99,5.36,7.67,3.82,1.48,4.96,3.97,5.63,6.26,4.74,4.89,3.05,0.297,5.17,4.95
CAAACTAGGTCACGAAAGGTCAAAGTAGAATGAC,8.54,9.02,2.85,3.25,6.18,6.93,2.94,7.51,4.51,5.71,5.89,7.93,8.94,2.39,8.5,5.12,2.65,6.69,3.78
CCTCGGACGACAGAAGGTCAGAGCTGTCCGCTTT,-0.0338,-0.307,-1.28,-2.04,1.12,1.35,-0.144,2.01,-0.163,2.67,3.09,2.54,2.68,0.306,1.98,1.57,-0.117,0.84,0.204
TTAATGAGGTTATAAGATCAGGGAACGTTGCAAA,2.84,2.61,1.48,1.53,0.917,1.11,0.494,1.66,1.23,1.27,0.668,1.59,1.01,1.63,2.13,2.04,0.52,1.27,0.74
GCTAGCAGGCCATTTGGGTCATTCAATGACGGGC,2.06,2.04,-1.48,-1.11,-0.184,0.822,0.976,0.854,-0.862,1.28,1.64,0.979,1.01,0.394,0.908,1.82,0.24,1.56,1.21
